Measured values: PubChem BioAssay
Active and inactive are the calls of the source.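 The calls were made as follows, unless noted: active = inhibition of the reporter signal at or above 50%; inactive = inhibition below 50%.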

How the values were obtained:
[1] = inhibitors of TNFa-induced NFkB p65 translocation, primary screen, imaging, HUVEC, MLSMR starter and 10KST1 sets (AID 438;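 active = inhibition above 20% together with a positive visual image hit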;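 also: compound added about 3h40 before a 20 min TNFalpha stimulation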;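 as to inhibition: signal is the nuclear over cytoplasmic p65 intensity ratio per well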); conditions: HUVEC TNFa-induced p65 nuclear translocation; cell count: measured here: nuclei count (cytotoxicity indicator), at 2.08 µM; inhibition: at 2 µM, stronger effect = higher value, 0% TNFa-plus-vehicle, 100% no-TNFa wells
[2] = inhibitors of mutant huntingtin aggregation, primary screen, imaging, exon1htt(103Q)mCFP cells, high-content imaging (AID 483;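 active = visual image review flags a hit and inhibition of aggregation exceeds 20%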;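 also: compound exposure lasted 3 days before fixation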;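 as to nuclei count: percent of the per-plate median nuclei count of sample wells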); conditions: exon1htt(103Q)mCFP cell line, aggregate imaging, at 2 µM; inhibition of aggregation: stronger effect = higher value; nuclei count: measured here: cell count, toxicity
[3] = inhibitors of E-selectin induction by TNFa, primary screen, imaging, HUVEC, immunofluorescence, MLSMR starter and 10KST1 sets (AID 487;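 active = visually confirmed hit in the image check and inhibition above 20%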;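 as to inhibition: signal is fraction of cell area covered by stained E-selectin grains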;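 as to nuclei count: 100% = median nuclei count of all wells on the same plate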); conditions: HUVEC TNFalpha-induced E-selectin immunofluorescence imaging, at 2 µM; inhibition: stronger effect = higher value; nuclei count: measured here: cell number, toxicity
[4] = target: Voltage-gated potassium channel subunit beta-2 (Rattus norvegicus) (UniProt P62483); experiment: KvBeta enzyme negative modulators, primary screen, biochemical, NADPH fluorescence (AID 622;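 active = fluorescence slope higher than the sample average by over 3 SD, cut at about -0.22 in these data, passing the limit was not always enough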;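 also: slope of raw intensity against log time taken from 70 to 1610 s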); conditions: recombinant KvBeta, 4-cyanobenzaldehyde reduction, at 10 µM, stronger effect = higher value
Chain of Voltage-gated potassium channel subunit beta-2 (Rattus norvegicus) (P62483 whole entry, looked up): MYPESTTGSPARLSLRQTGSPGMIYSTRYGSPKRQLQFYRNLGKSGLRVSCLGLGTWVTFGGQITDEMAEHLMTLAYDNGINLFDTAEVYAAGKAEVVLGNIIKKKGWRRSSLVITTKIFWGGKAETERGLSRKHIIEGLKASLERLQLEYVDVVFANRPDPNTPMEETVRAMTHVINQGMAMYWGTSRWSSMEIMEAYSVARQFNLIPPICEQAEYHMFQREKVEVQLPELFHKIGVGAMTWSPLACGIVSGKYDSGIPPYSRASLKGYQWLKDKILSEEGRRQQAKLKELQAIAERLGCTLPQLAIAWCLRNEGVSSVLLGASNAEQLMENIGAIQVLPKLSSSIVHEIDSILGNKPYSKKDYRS

[5] = target: Voltage-gated potassium channel subunit beta-2 (Rattus norvegicus) (UniProt P62483); experiment: KvBeta positive modulators, primary screen, biochemical, NADPH fluorescence (AID 623;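 active = NADPH fluorescence slope more negative than the mean of all samples by about 3 SD, 99.7% confidence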;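 also: fluorescence intensity change per second fitted from 20 to 320 s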); conditions: Recombinant KvBeta, NADPH fluorescence decrease slope, 10 min; at 10 µM; stronger effect = lower value
[6] = target: Alpha-2C adrenergic receptor (Homo sapiens) (UniProt P18825); experiment: modulators of alpha2C/GIRK thallium flux, primary screen, cell-based, HEK293 alpha2C/GIRK1/2 (AID 624;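 active = fluorescence slope after compound addition differing from the mean of all screened samples at 99.7% confidence, in either direction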;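 also: slope of fluorescence ratio to pre-addition baseline per second over 15 to 24 s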); conditions: thallium flux BTC fluorescence, at 10 µM, actives lie on both sides
Chain of Alpha-2C adrenergic receptor (Homo sapiens) (P18825 whole entry, looked up): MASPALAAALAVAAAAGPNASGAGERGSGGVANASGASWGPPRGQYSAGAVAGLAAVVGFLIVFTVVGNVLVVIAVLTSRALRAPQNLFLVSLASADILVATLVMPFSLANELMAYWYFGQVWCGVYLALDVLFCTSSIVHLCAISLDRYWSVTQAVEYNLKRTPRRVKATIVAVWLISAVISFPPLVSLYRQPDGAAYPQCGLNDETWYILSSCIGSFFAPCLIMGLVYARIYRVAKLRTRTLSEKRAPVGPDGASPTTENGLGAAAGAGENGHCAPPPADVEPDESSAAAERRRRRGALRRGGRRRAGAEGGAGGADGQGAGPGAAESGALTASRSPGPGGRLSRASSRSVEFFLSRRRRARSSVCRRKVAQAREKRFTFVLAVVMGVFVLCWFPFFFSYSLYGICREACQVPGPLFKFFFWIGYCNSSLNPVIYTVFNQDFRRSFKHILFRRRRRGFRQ

[7] = inhibitors of Sendai virus-induced IRF3 signaling, primary screen, TLR/RLR signaling modifier project, cell-based, Sendai virus stimulus, luciferase, 10K MLSCN set (AID 602276;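 active = inhibition at or above 50% at 10 µM; inactive = inhibition below 50%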;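 also: firefly luciferase from ISG56 promoter only with Renilla not read in this screen; 0% = Sendai virus plus DMSO and 100% = medium plus DMSO without virus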); conditions: HEK293 RL24 IRF3 luciferase reporter, at 10 µM, stronger effect = higher value
[8] = inhibitors of poly I:C-induced TLR3 signaling, primary screen, cell-based, poly I:C stimulus, luciferase, 10K MLSCN set (AID 602277); conditions: HEK293-TLR3 RL24 IRF3 luciferase reporter, at 10 µM, stronger effect = higher value

Compound	cell count [1]	inhibition [1]	inhibition of aggregation [2]	nuclei count [2] [%]	inhibition [3]	nuclei count [3] [%]	fluorescence slope [4]	NADPH fluorescence slope [5]	slope [6]	inhibition [7]	inhibition [8]
COc1cc(-c2noc(-c3ccccc3C(=O)NCc3ccco3)n2)cc(OC)c1OC	654	-5.4% (inactive)	-4% (inactive)	112	-111% (inactive)	156	-0.59 (inactive)	-4.7e-05 (inactive)	0.00612 (inactive)	14.7% (inactive)	31.9% (inactive)
CCC(C)(C)NC(=O)CN(Cc1ccc2c(c1)OCO2)C(=O)CCC(=O)Nc1ccccn1	517	-20.9% (inactive)	-0.5% (inactive)	92.4	-59.2% (inactive)	114	-0.403 (inactive)	-6.3e-05 (inactive)	0.00669 (inactive)	12.5% (inactive)	21.6% (inactive)
CC(C)(CSc1nncn1N)NS(=O)(=O)c1ccc(Cl)cc1	690	-4.4% (inactive)	11.7% (inactive)	58.2	-17.3% (inactive)	108	-0.447 (inactive)	-4.4e-05 (inactive)	0.00436 (inactive)	-0.22% (inactive)	4% (inactive)
CC1CCN(S(=O)(=O)c2cccc(C(=O)Nc3ccccn3)c2)CC1	338	-4.3% (inactive)	26.3% (inactive)	78	4.5% (inactive)	90.4	-0.338 (inactive)	-4.1e-05 (inactive)	0.00478 (inactive)	18.4% (inactive)	23.9% (inactive)
COC(=O)CCC(=O)Nc1cccc(Br)c1	495	-5.7% (inactive)	-24.7% (inactive)	111	56.2% (active)	91.4	-0.478 (inactive)	-0.000246 (inactive)	0.00597 (inactive)	9.55% (inactive)	17.4% (inactive)
Nc1ncnc2oc(-c3ccco3)c(-c3ccco3)c12	413	-3.3% (inactive)	15.7% (inactive)	84.7	-29.9% (inactive)	111	-0.49 (inactive)	-1.2e-05 (inactive)	0.00377 (inactive)	-5.47% (inactive)	-31.5% (inactive)
COc1ccc(C2C(C(=O)NCCN3CCOCC3)c3ccccc3C(=O)N2C2CCCCC2)cc1 (centres undefined)	334	10.1% (inactive)	12.7% (inactive)	111	-93.5% (inactive)	111	-0.611 (inactive)	-2.8e-05 (inactive)	0.00399 (inactive)	30.2% (inactive)	26% (inactive)
O=C(CN(C1CCCCC1)S(=O)(=O)c1ccccc1)NCc1cccnc1	671	2% (inactive)	-28.8% (inactive)	110	-75.7% (inactive)	119	-0.308 (inactive)	-3e-05 (inactive)	0.00649 (inactive)	5.99% (inactive)	13.7% (inactive)
CSc1nc(C)c(C(=O)Nc2ccccc2)c(C)c1C#N	761	-11.2% (inactive)	-5.9% (inactive)	103	-40.9% (inactive)	118	-0.483 (inactive)	-2.5e-05 (inactive)	0.00491 (inactive)	16.8% (inactive)	18.5% (inactive)
CN1CCN(Cc2nc3c(c(=O)[nH]c(=O)n3C)n2CCc2ccccc2)CC1	632	7.4% (inactive)	6.7% (inactive)	99.2	-34.7% (inactive)	119	-0.436 (inactive)	-1.6e-05 (inactive)	0.00646 (inactive)	3.33% (inactive)	39.3% (inactive)
Cc1nnc(NC(=O)CSc2cn(CCNC(=O)c3ccccc3)c3ccccc23)s1	651	-9.6% (inactive)	28.2% (inactive)	70.8	-12.7% (inactive)	106	-0.452 (inactive)	5.8e-06 (inactive)	0.00437 (inactive)	-1.29% (inactive)	-44.3% (inactive)
COc1ccc(NC(=O)CSc2c(C)nn(-c3nnc(C)c(=O)[nH]3)c2C)cc1	387	-4.5% (inactive)	-12.6% (inactive)	107	-170% (inactive)	134	-0.537 (inactive)	2e-05 (inactive)	0.00687 (inactive)	1.41% (inactive)	3.06% (inactive)
O=c1c(-c2ccc(Br)cc2)coc2c(CN3CCOCC3)c(O)ccc12	557	-2.4% (inactive)	-1.6% (inactive)	102	-9.2% (inactive)	118	-0.0321 (active)	3.3e-05 (inactive)	0.00611 (inactive)	2.64% (inactive)	-17.1% (inactive)
CN1CCc2c(sc3c2c(=O)n(-c2cccc(Cl)c2)c2nncn32)C1	579	13.9% (inactive)	5.9% (inactive)	112	37.3% (inactive)	105	-0.513 (inactive)	-3.5e-05 (inactive)	0.00609 (inactive)	-7.55% (inactive)	11.7% (inactive)
CCc1nnc(NC(=O)NCN2C(=O)C3C4C=CC(C4)C3C2=O)s1 (centres undefined)	303	4.3% (inactive)	3.2% (inactive)	92.9	-28.4% (inactive)	96.4	-0.458 (inactive)	-0.000309 (inactive)	0.00673 (inactive)	7.26% (inactive)	12.4% (inactive)
CCC(Oc1ccccc1)C(=O)Nc1ccccc1OC (centres undefined)	352	9.2% (inactive)	-9.3% (inactive)	106	-33.3% (inactive)	109	-0.487 (inactive)	-1.9e-05 (inactive)	0.00497 (inactive)	0.598% (inactive)	19.3% (inactive)
CCOC(=O)C1CCN(c2c(N(C)Cc3ccco3)c(=O)c2=O)CC1	789	0.9% (inactive)	3.8% (inactive)	103	-33.1% (inactive)	114	-0.576 (inactive)	-2.6e-05 (inactive)	0.00601 (inactive)	5.07% (inactive)	22.7% (inactive)
COc1ccccc1N1CCN(C(=O)c2ccc(S(=O)(=O)N3CCCCCC3)cc2)CC1	604	-13% (inactive)	-9.1% (inactive)	89.6	-59.2% (inactive)	89.3	-0.606 (inactive)	-2.1e-05 (inactive)	0.0031 (inactive)	-1.31% (inactive)	-1.9% (inactive)
CSc1nc2c(c(=O)n1C)SC(C)C2 (centres undefined)	612	8.7% (inactive)	-10.1% (inactive)	111	-32.9% (inactive)	115	-0.567 (inactive)	-4.8e-05 (inactive)	0.00545 (inactive)	4.05% (inactive)	31.4% (inactive)
